Out of some 1,200 compounds screened, about 15 (1%) were called active. Roughly 7% stayed inconclusive and do not appear here. The call rests on the fitted dose curve; in most records, active means well fitted activation curve with a large enough effect; inconclusive means small, poorly fitted or top-dose-only effect; inactive means flat fitted curve, though single readings scatter. Only a selection was taken, and actives are over-represented in it overall.
molecular target: Beta-2 adrenergic receptor (Homo sapiens) (UniProt P07550); test: qHTS assay of beta-arrestin-biased ligands of beta2-adrenergic receptor: Hit Validation; details: cell-based beta-arrestin recruitment to beta2AR; Potency: activation; series mostly up to 46.1 µM; activation: at the top concentration;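 further: plate controls were DMSO for no effect and maximal isoproterenol or metaproterenol response for full effect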
Sequence (P07550 whole entry, looked up): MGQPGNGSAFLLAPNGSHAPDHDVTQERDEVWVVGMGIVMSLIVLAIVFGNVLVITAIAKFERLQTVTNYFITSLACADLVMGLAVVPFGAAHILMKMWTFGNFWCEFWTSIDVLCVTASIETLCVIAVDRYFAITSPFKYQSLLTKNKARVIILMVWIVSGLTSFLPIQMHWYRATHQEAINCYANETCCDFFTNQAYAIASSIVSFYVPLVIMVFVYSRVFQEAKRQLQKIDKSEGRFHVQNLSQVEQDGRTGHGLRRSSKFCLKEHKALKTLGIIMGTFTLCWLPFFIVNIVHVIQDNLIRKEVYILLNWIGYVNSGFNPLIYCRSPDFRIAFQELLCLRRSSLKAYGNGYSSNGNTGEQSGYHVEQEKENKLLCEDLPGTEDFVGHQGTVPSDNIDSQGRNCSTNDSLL
Description: The concept of biased agonism is an emerging concept of molecular pharmacology which proposes that seven transmembrane receptors (7TMRs) or G protein-coupled receptors (GPCRs), exist in multiple signaling conformations and complexes and that ligands (either agonists or antagonists) can induce signaling biased responses for distinct signal transduction cascades.
Furthermore, accumulating evidence over the last decade has drawn attention to a novel function of beta-arrestins as signal transducers that scaffold various signaling molecules upon activation of 7TMRs. […] This beta-arrestin-biased signaling presumably leads to distinct physiological outcomes from those by G protein activation.
Additionally, the active receptor conformations which […] on this beta-arrestin signaling are likely different from those activating G protein signaling
The goal of this screening project will be to discover and optimize novel beta-arrestin-biased ligands for beta2-AR signaling. A luminescent cell-based assay for beta2-AR-mediated agonism, known as the Tango assay, has been validated in which ligand binding of a recombinant beta2-AR and subsequent recruitment of a recombinant beta-arrestin lead to the release of the transcriptional activator tTA, which upregulates transcription of a tTA-responsive luciferase gene.
NIH Molecular Libraries Probe Production Network [MLPCN]
NIH Chemical Genomics Center [NCGC]
PI: Bryan Roth (UNC) and Bob Lefkowitz (Duke)
NCGC Assay Protocol Summary:
Tango cells were dispensed into white, solid, tissue-culture-treated 1536-well plates at 1500 cells/well in DMEM, containing 1% fetal bovine serum (FBS). Then, 23 nL of compounds or DMSO were delivered to each well using a pin tool. Plates were incubated at 37 degrees C, 5% CO2 for 18 hr. Then 2.5 uL luminescent substrate mix (in-house prepared: 150 mM Tris-Cl, pH 7.6, 3 mM MgCl2, 1% Triton X-100, 5 mM DTT, 0.5 mM CoA, 0.15 mM ATP, 0.44 mM D-luciferin, final concentrations) was added to each well. Plates were then incubated for 15 minutes at room temperature, and subsequently measured on a ViewLux plate reader for luminescent signal using a clear filter with a 10 second exposure and 2x binning. The %Activity was determined from the corrected luminescence values.
Concentration-response curves were fitted to the signals arising from the resulting luminescence. The concentration-effect curves were then classified based on curve quality (r2), response magnitude and degree of measured activity, and compounds were subsequently categorized based on their curve class.
Keywords: biased agonism, beta2-AR, beta-arrestin, GPCR, 7TMR, Tango, luminescence, MLSMR, MLPCN, NIH Roadmap, qHTS, NCGC

activation, inactive:
O=C(CN1CCN(Cc2ccccc2)CC1)c1ccc(Br)cc1 -2.66%
O=C(N/N=C/C(Br)=C/c1ccccc1)c1cnccn1 3.91%
CCOC(=O)c1c(C)[nH]c(N=Nc2ccc(C)cc2C)c1C -10.2%
Cc1cccc(NC(=S)N=Nc2c(O)n(CN3CCOCC3)c3ccccc23)c1C -2.46%
Cc1ccc(CN2CCSCC2)c(C)c1 -2.68%
Cc1nc2ccc(NC(=O)CS(=O)(=O)c3ccccc3)cc2s1 -1.85%
CC1CCCN(C(=O)Cn2nnc(-c3ccc(F)cc3)n2)C1 (stereo unspecified) -0.544%
Cc1ccc(C2(C)NC(=O)N(CC(=O)c3ccc4c(c3)OCCO4)C2=O)cc1 (stereo unspecified) 4.6%
COc1ccc(C2CC(c3ccccc3)=NN2C(=O)COC(=O)c2cccc(N)c2)cc1 (stereo unspecified) 7.98%
Cc1ccc(S(=O)(=O)N(CC(=O)N/N=C/c2ccco2)c2cc(Cl)cc(Cl)c2)cc1 0.42%
O=S1(=O)Nc2c(ccc3cccnc23)-c2ccccc21 -3.15%
COc1ccc(CN2CCCC(C(=O)c3ccc(SC)cc3)C2)cc1Cn1cccn1 (stereo unspecified) 0.256%
FC(F)(F)c1cnc(N2CCSCC2)c(Cl)c1 -6.12%
CCOC(=O)c1sc(NC(=O)CSc2nnc(C(C)C)n2C)nc1C -3.85%
O=[N+]([O-])c1ccc(/C=C2\CCC(C3=CCCC3)=C2N2CCOCC2)cc1 -1.92%
COCCNC(=S)NN=C1CCC(c2ccccc2)CC1 (stereo unspecified) -3.79%
COc1ccc(-c2cn3cccnc3n2)cc1F -3.26%
Cc1nc(COC(=O)c2ccc(S(=O)(=O)N3CCCC3)cc2)cs1 -0.855%
CCCn1c(Nc2nc3ccccc3n2C)nc2ccccc21 -2.95%
CS(=O)(=O)Nc1ccc(-c2cn3cccnc3n2)cc1 -3.46%
N#CC[C@H](Cc1ccccc1)N1CC[C@@H](O)CCC1=O -0.52%
O=C(c1cccs1)N1N=C(c2ccccc2)CC1c1ccc(O)cc1 (stereo unspecified) 6.49%
CCN(C(=O)Cn1c(Cl)nc2c1c(=O)n(C)c(=O)n2C)C1CCCCC1 -1.79%
CCN1C(=O)C(CC(=O)Nc2ccc(OC)cc2)N(CCN2CCOCC2)C1=S (stereo unspecified) -0.784%
O=C(NCCN1CCOCC1)c1ccccc1Cl 0.534%
O=C(Nc1cnccn1)c1ccc(Cl)cc1 -1.39%
COc1ccc(N2C(=O)C3C(C2=O)C(C(=O)c2ccccc2)N2CCCC32)cc1 (stereo unspecified) -0.0662%
Cc1nnc(NC(=O)c2ccc3ccccc3c2)o1 -1.26%
O=C1NC(c2ccc(-c3ccccc3[N+](=O)[O-])o2)C(C(=O)c2ccc(F)cc2)C(O)(C(F)(F)F)N1 (stereo unspecified) -4.07%
Cc1cc(=O)n2cccc(O)c2n1 -5.71%
CN1CCN(c2ccc(C(F)(F)F)cc2NC(=O)c2ccco2)CC1 -3.16%
CNC(=S)N/N=C/c1c(C)cccc1Cl -3.5%
Cc1ccc2nc(N3C(=O)CNC3=S)sc2c1 -2.5%
CCCn1c(-c2ccc(F)cc2)n[nH]c1=S -4.3%
COc1ccc(OCCCC(=O)Nc2nc(-c3ccccn3)cs2)cc1 9.17%
Cn1cccc1C(=O)NC(=O)CSc1cccc[n+]1[O-] -3.1%
CN(Cc1ccccc1)C(=O)CN1C(=O)c2ccccc2C1=O -3.09%
COC(=O)c1cc(Br)c(=O)n(CCc2ccc(O)cc2)c1 -1.68%
NC(=S)n1[nH]c(-c2ccc([N+](=O)[O-])cc2)c(N=Nc2cccc([N+](=O)[O-])c2)c1=O -5.18%
CCC1(C)Cc2ccccc2C(=S)N1 (stereo unspecified) -3.36%
CNc1sc(C(=O)c2ccccc2F)c(N)c1-c1nc2ccccc2s1 -1.71%
COc1ccccc1NC(=S)N/N=C1\CC(C)(C)Oc2ccc(O)cc21 -1.77%
Cc1cccc(-n2ncc3c(Nc4c(C)n(C)n(-c5ccccc5)c4=O)ncnc32)c1 -4.29%
Cc1noc(/C=C/c2ccco2)c1S(=O)(=O)N1CCC(C(=O)N2CCc3ccccc3C2)CC1 -3.07%
CC(=O)N1CCN(CC(=O)c2ccc(Br)cc2)CC1 -1.68%
O=C(N/N=C\C=C\c1ccco1)C1COc2ccccc2O1 (stereo unspecified) -2.32%
COc1ccc(/C=C(\C#N)C(=O)OCC(=O)NCc2ccccc2)cc1 -4.17%
COc1cccc(NC(=S)N/N=C2\CC(C)(C)Oc3ccc(O)cc32)c1 -2.24%
COc1ccccc1-[n+]1c(C)cc(/C=C2\Sc3ccccc3N2C)cc1C 4.51%
CC(C)NS(=O)(=O)c1ccc(NC(=O)C(C)Oc2ccc(C(=O)c3ccccc3)cc2)cc1 (stereo unspecified) 0.57%
CCc1n[nH]c(=S)n1/N=C/c1ccc(N(CC)CC)cc1 -2.67%
CC(=O)c1sc(Nc2nc3ccc(F)cc3s2)nc1C -2.59%
CCOc1cccc(N)c1 -1.3%
CCOC(=O)/C(C#N)=C/Nc1ccsc1C(=O)OC -3.19%
S=c1[nH]c(-c2ccccc2)cn1/N=C/c1cccs1 -3.12%
CCN(CC)CCC(=O)N1c2ccccc2Sc2ccc(NC(=O)OC)cc21 -1.25%
